CASP6 VEID inh = human caspase-6 inhibitors, primary screen, biochemical, VEID-R110 fluorescence, single point, set 2; P55212; inhibition, % at 12.5 µM; purified caspase-6, Z-VEID-R110 cleavage fluorescence; AID 686996, 2013; hit rate 0.53% among 350,000;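 active = mean inhibition across replicates at least about 35%, with every replicate also reaching that limit, limit read from the data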;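 note: 0% = median of neutral control wells and 100% = no fluorescence left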
Target sequence (P55212 24-179 limits assumed): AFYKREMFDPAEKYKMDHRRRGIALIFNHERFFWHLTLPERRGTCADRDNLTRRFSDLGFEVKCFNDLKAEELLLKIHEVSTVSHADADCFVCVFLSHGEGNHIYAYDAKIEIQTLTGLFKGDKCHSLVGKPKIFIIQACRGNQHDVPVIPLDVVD
Target sequence (P55212 194-293 limits assumed): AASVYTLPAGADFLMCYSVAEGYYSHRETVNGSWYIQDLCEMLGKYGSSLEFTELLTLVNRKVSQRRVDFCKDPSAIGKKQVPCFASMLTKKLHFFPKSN
FGF22 binding = binders of human FGF22 protein, primary screen, FGF22 synaptogenesis inhibitor project, biophysical, thermal shift, single point; AID 651658, 2012; Fibroblast growth factor 22 (Homo sapiens), Q9HCT0; hit rate 1.5% among 340,000; activity (Tm shift, normalised), % at 9.99 µM; recombinant FGF22 thermal shift, SYPRO orange fluorescence; percent of sucrose octasulfate shift, DMSO zero;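 active = mean Tm shift, scaled 0 neutral to 100 positive control, at about 1.3% or above, every replicate too, limit read from the data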
Target sequence (Q9HCT0 whole entry, looked up): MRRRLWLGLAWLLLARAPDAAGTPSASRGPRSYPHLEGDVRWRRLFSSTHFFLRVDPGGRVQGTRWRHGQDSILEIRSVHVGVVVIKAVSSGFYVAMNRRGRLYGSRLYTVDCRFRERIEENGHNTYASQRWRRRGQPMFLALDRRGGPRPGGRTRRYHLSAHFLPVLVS
INS-1E GSIS act = GLuc luminescence reporter in INS-1E cells, primary screen for activators of glucose-dependent secretion of insulin. AID 743287, 2014. hit rate 0.61% among 370,000. INS-1E GLuc reporter insulin secretion, 2-3 h. activation, % at 16.6 µM;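 active = lowest replicate activation of at least 40%, so every replicate reaches that level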;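 note: 0% = median of neutral control wells and 100% = median of IBMX positive control wells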
SIRT5 block = SIRT5 desuccinylase inhibitors, primary screen, biochemical, fluorescence imaging, single point, set 5; NAD-dependent protein deacylase sirtuin-5, mitochondrial (Homo sapiens), Q9NXA8; Purified SirT5, succinyl-peptide AMC, trypsin-coupled fluorescence; inhibition, % at 15 µM; hit rate 1.1% among 330,000; in the data active = inhibition above about 15%
ERAP1 HTS inh = human ERAP1 aminopeptidase inhibitors, primary screen, biochemical, single point, plate reader; Endoplasmic reticulum aminopeptidase 1 (Homo sapiens), Q9NZ08; recombinant ERAP1, Leu-AMC fluorescence, 60 min; inhibition, % at 10.7 µM; hit rate 0.15% among 340,000; AID 652197, 2013;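 active = mean replicate inhibition of at least 30%, or all replicates individually reaching that 30% level; inactive = mean below 30% and not every replicate reaching it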;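 note: 0% = neutral control wells and 100% = L-leucinethiol positive control wells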
* marks the source's active call; other numbers are inactive results. An excerpt weighted towards active compounds, which were near 3.3% of everything screened.

For Cc1ccccc1NC(=O)C1CCCN(S(=O)(=O)c2cnc[nH]2)C1 (configuration not stated) the results were CASP6 VEID inh 91.1*, FGF22 binding 0.0 and INS-1E GSIS act 16.3.
`O=C1N=c2ccccc2=C1c1sc(NS(=O)(=O)Cc2ccccc2)nc1O` gave CASP6 VEID inh 3.5, FGF22 binding 1.3*, INS-1E GSIS act 9.9, SIRT5 block 3.1 and ERAP1 HTS inh 2.0.
Screening C[C@H](CO)N1C[C@H](C)[C@@H](CN(C)S(=O)(=O)c2ccc(Cl)cc2)OCCCC[C@H](C)Oc2ccc(NC(=O)Nc3ccc4c(c3)OCO4)cc2C1=O returned CASP6 VEID inh -1.9, FGF22 binding 0.0, INS-1E GSIS act 4.2, SIRT5 block 1.1 and ERAP1 HTS inh -2.8.
`C[C@H]1CN([C@@H](C)CO)C(=O)Cc2cc(NS(=O)(=O)c3ccccc3)ccc2O[C@H]1CN(C)CC1CCCCC1` gave CASP6 VEID inh 4.1, FGF22 binding 0.3, INS-1E GSIS act 4.4, SIRT5 block 2.2 and ERAP1 HTS inh 0.1.
CN1C(=O)c2cc(NS(=O)(=O)c3ccccc3Cl)ccc2OC[C@H]2O[C@@H](CC(=O)O)CC[C@@H]21 was read as CASP6 VEID inh 24.1, FGF22 binding -0.1, INS-1E GSIS act 6.5, SIRT5 block -2.0 and ERAP1 HTS inh -0.8.
`CN1CCN(c2cc(CNC[C@H]3O[C@@H](n4cnc5c(=O)[nH]c(N)nc54)[C@H](O)[C@@H]3O)ccc2F)CC1` gave CASP6 VEID inh 54.0*, FGF22 binding -0.1, SIRT5 block -4.4 and ERAP1 HTS inh -0.3.
`CCOc1ccc(/C=C(\C(=O)O)c2ccc(S(=O)(=O)N3CCCCC3)s2)cc1OC` gave CASP6 VEID inh 26.0, FGF22 binding -0.3, INS-1E GSIS act 67.1, SIRT5 block 9.5 and ERAP1 HTS inh 2.3.
For C/C=C/c1ccc([C@@H]2[C@@H](CO)N3C(=O)CN(C(=O)c4cccc(F)c4)C[C@@H]23)cc1 the results were CASP6 VEID inh 4.9, INS-1E GSIS act 15.8, SIRT5 block -0.8 and ERAP1 HTS inh 0.0.
`C[C@@H]1CNC(=O)c2c(C(=O)NCc3ccc(CNC(=O)OC(C)(C)C)cc3)ncn21` gave CASP6 VEID inh -0.7, FGF22 binding 41.6, INS-1E GSIS act 19.1, SIRT5 block -3.0 and ERAP1 HTS inh 12.6.
O=C(N[C@@H]1CC[C@H](CCNS(=O)(=O)c2ccc(F)cc2)O[C@@H]1CO)c1cnccn1 was read as CASP6 VEID inh 21.2, FGF22 binding -0.7, INS-1E GSIS act 14.4, SIRT5 block 10.5 and ERAP1 HTS inh -0.3.
Screening CN(CC(=O)Nc1cccc(F)c1)C(=O)CCc1nc2ccccc2c(=O)[nH]1 returned CASP6 VEID inh -0.1, FGF22 binding 0.1, INS-1E GSIS act 3.3, SIRT5 block 0.3 and ERAP1 HTS inh 49.3*.
COc1ccc(Cc2c(-c3ccccc3)nc3ccc(C)cn23)c(C)c1 was read as CASP6 VEID inh 7.7, FGF22 binding -0.1, INS-1E GSIS act -1.4, SIRT5 block -2.3 and ERAP1 HTS inh -1.8.
Screening C[C@H](CO)N1C[C@H](C)[C@@H](CN(C)S(=O)(=O)c2cn(C)cn2)Oc2c(NC(=O)C3CCCCC3)cccc2C1=O returned FGF22 binding -0.4 and INS-1E GSIS act 19.7.
Screening C#CC(=O)N(c1cccc(OC)c1)C(C(=O)NC1CCCC1)c1cccs1 (configuration not stated) returned CASP6 VEID inh 4.3, FGF22 binding 0.1, INS-1E GSIS act 145.8*, SIRT5 block 3.6 and ERAP1 HTS inh -3.0.
Screening CCN(Cc1ccccc1)S(=O)(=O)CCNC(=O)c1ccc(OC)cc1 returned CASP6 VEID inh 1.2, FGF22 binding 0.0, INS-1E GSIS act 1.7, SIRT5 block 35.0* and ERAP1 HTS inh 0.7.
Screening O=C(NNc1nc2c(F)cc(F)cc2s1)c1ccccc1 returned CASP6 VEID inh -2.6, FGF22 binding 43.1*, INS-1E GSIS act -2.1 and ERAP1 HTS inh -2.1.
For Cc1nn2c(N3CCN(C)CC3)cc(C(C)(C)C)nc2c1-c1ccccc1 the results were CASP6 VEID inh -4.5, FGF22 binding 0.0, INS-1E GSIS act 32.0 and SIRT5 block 15.4*.
c1cncc(-c2ccc(C3[C@H]4CNC[C@@H]3N4Cc3ccc4c(c3)OCO4)cc2)c1 (some centres not stated) was read as FGF22 binding -0.3 and INS-1E GSIS act 3.1.
`Cc1cc(C(C)(C)C)cc(C)c1S(=O)(=O)N1CC(=O)Nc2ccccc21` gave CASP6 VEID inh 2.8, FGF22 binding 1.5*, INS-1E GSIS act -46.6, SIRT5 block -4.4 and ERAP1 HTS inh -2.7.
Screening COC(=O)C1=C(C)N(CC(C)C)C(=S)NC1c1cccc(OC)c1 (configuration not stated) returned CASP6 VEID inh -1.8, FGF22 binding 0.1, INS-1E GSIS act -33.7, SIRT5 block 28.6* and ERAP1 HTS inh 1.0.
`COc1ccc(CC(=O)NCC2CCCN(Cc3cc(OC)cc(OC)c3)C2)cc1` (configuration not stated) gave CASP6 VEID inh -2.4, FGF22 binding -0.4, INS-1E GSIS act -4.2, SIRT5 block -0.4 and ERAP1 HTS inh -0.8.
Screening CN1CCN(C(=O)C2=C[C@@H](c3coc4ccccc4c3=O)C[C@@H](OCc3ccc(CO)cc3)O2)CC1 returned CASP6 VEID inh -1.9, FGF22 binding -0.3, INS-1E GSIS act 0.1, SIRT5 block -0.2 and ERAP1 HTS inh 0.8.
Cc1noc(C)c1S(=O)(=O)N(C)C[C@@H]1OCCCC[C@@H](C)Oc2ccc(NC(=O)CCCN(C)C)cc2C(=O)N([C@H](C)CO)C[C@H]1C was read as CASP6 VEID inh 1.3, FGF22 binding -0.1, INS-1E GSIS act 7.8, SIRT5 block -6.3 and ERAP1 HTS inh 1.1.
For O=C(NCCc1ccccc1)c1cccc2c(-c3ccc(F)c(F)c3)coc12 the results were CASP6 VEID inh 45.3*, FGF22 binding 0.1, INS-1E GSIS act 2.8, SIRT5 block 6.6 and ERAP1 HTS inh 7.0.
For Cc1ccccc1NC(=S)Nn1cnnc1 the results were CASP6 VEID inh -4.2, FGF22 binding -0.1, INS-1E GSIS act 32.2, SIRT5 block -0.5 and ERAP1 HTS inh 4.7.
Cc1ccc(OCC(=O)NNC(=O)[C@@H]2CCCC[C@@H]2C(=O)O)c(Br)c1 was read as CASP6 VEID inh -1.5, FGF22 binding 0.0, INS-1E GSIS act 11.1, SIRT5 block -3.1 and ERAP1 HTS inh -1.7.
CCC(=O)N1C[C@@H](C)[C@@H](OC)CN(C)C(=O)c2cc(NC(=O)CC(F)(F)F)ccc2OC[C@@H]1C was read as CASP6 VEID inh 13.4, FGF22 binding 0.1, INS-1E GSIS act -4.4, SIRT5 block 21.0* and ERAP1 HTS inh -3.0.
